Source: PubChem (National Center for Advancing Translational Sciences (NCATS))
Luc counter: counter-screen: inhibitors of Kinase-Glo firefly luciferase | Potency, µM (top dose mostly 38.3 µM), usual class: inhibitors | Q27757 | AID 1379 | Kinase-Glo luciferase, ATP luminescence, 8 min | 0.28% of 200,000 active; also: nearly all actives have a fitted effect of over 60% in size
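Substrate mix (final 50 mM imidazole pH 7.2, 50 mM KCl, 7 mM MgCl2, 10 uM ATP, 0.01% Tween 20, 0.05% BSA) plus pin-tool compound, then Kinase-Glo detection mix; 8 min ambient, luminescence read.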
Tau fibril FP: tau fibrillization inhibition (FP); K18 P301L tau heparin fibrillization, Alexa594 FP, 6 h; Potency, µM (doses to about 57.7 µM), actives largely listed as inhibitors; 0.39% of 280,000 active; AID 1468; also: nearly all actives have a fitted effect of over 55% in size
Target sequence (P10636 561-689 P618L limits assumed): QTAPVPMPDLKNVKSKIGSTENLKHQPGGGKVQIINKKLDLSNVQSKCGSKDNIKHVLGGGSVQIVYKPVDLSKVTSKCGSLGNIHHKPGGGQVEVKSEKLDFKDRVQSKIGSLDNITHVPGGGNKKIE
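Compound effects on tau fibrillization are measured by Alexa 594 fluorescence polarization (ex 555, em 632 nm). K18 P301L tau is used at 15 uM with 0.24 uM labeled tracer, and 20 uM heparin induces aggregation over 6 hr at 37 C.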
Tau fibril ThT: tau fibrillization inhibition (ThT binding). AID 1460. Potency, µM (top dose mostly 57.4 µM), usual class: inhibitors. recombinant tau K18 P301L, heparin-induced fibrillization, ThT fluorescence. 2.1% of 270,000 active; also: nearly all actives have a fitted effect of over 55% in size
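Recombinant human tau K18 fragment […] carrying P301L, 15 uM unlabeled plus 0.24 uM Alexa 594-labeled, was fibrillized with 20 uM heparin in 100 mM sodium acetate pH 7 for 6 hr at 37 C; 30 uM ThT fluorescence read after 1 hr.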
NPSR antag: neuropeptide S receptor (human) antagonism, cAMP | Q6W5P4 | CHO-NPSR cells, cAMP TR-FRET, antagonist mode | Potency, µM (titrated, usually from 38.3 µM), most hits filed as inhibitors | 1% of 220,000 active | AID 1461; also: nearly all actives have a fitted effect of over 50% in size
Target sequence (Q6W5P4 whole entry, looked up): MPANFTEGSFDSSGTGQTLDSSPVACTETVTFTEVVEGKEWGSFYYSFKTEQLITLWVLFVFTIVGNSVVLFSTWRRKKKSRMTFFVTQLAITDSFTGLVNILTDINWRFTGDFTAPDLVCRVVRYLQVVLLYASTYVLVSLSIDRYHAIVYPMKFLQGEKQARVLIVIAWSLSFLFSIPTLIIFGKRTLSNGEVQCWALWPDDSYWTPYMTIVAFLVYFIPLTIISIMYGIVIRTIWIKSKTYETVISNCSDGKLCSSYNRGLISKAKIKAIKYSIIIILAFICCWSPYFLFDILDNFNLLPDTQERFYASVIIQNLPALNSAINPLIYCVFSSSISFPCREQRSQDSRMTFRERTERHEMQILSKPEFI
Tau fluor cs: counter-screen for tau fibril formation inhibitors; AID 1463; 0.93% of 280,000 active; tau K18 P301L Alexa594 fluorescence, heparin fibrillization; Potency, µM (doses to about 57.7 µM); also: nearly all actives have a fitted effect of over 55% in size
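Human tau K18 P301L (15 uM unlabeled, 0.24 uM Alexa 594-labeled) in 100 mM sodium acetate pH 7 with 20 uM heparin, 6 hr at 37 C. ThT 30 uM added, 1 hr ambient; Alexa 594 FP and total fluorescence read at 555/632 nm.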
Each line names hits and unclear results; the compound was inactive in the other large screens; [ ] = another dose, or the depositor's remark. Shown are actives, neighbours in structure and some others; about 3.3% of the full set was active somewhere. Calls follow the shape of the dose curve; as a rule, active = well fitted curve in the direction sought with a large enough effect; inconclusive = small, poorly fitted or top-dose-only effect, or another doubt; inactive = no such curve, though single readings can be large; an effect the other way counts as inactive or inconclusive.

O=C(CNC(=O)C(c1ccccc1)c1ccccc1)N/N=C/c1ccc(O)cc1O	Tau fibril ThT inconclusive, Tau fluor cs inconclusive (no result: Luc counter)
Cc1ccc(NCC(=O)N=Nc2c(O)[nH]c3ccc([N+](=O)[O-])cc23)cc1	Tau fibril ThT 15.8µM, Tau fluor cs 25.1µM[quencher] (no result: Luc counter)
N#Cc1cc2cc3c(cc2nc1SCC(=O)OC1CCCCC1)OCO3	NPSR antag inconclusive
O=C1c2ccccc2C(=O)C12OC2c1cccc2ccccc12 (stereo unspecified)	Tau fibril FP 4.47µM, Tau fibril ThT 2.51µM, NPSR antag inconclusive
C/C(=N\NC(=O)c1cc(C(C)C)[nH]n1)c1ccco1	Luc counter 8.91µM
CN(C(Cc1ccc(OS(=O)(=O)c2cccc3cnccc23)cc1)C(=O)N1CCN(c2ccccc2)CC1)S(=O)(=O)c1cccc2cnccc12 (stereo unspecified)	none (no result: Luc counter, NPSR antag)
CC#CCN1c2ccccc2[C@]23C[C@@H](C(=O)OC)N(S(=O)(=O)c4c(C)noc4C)C2=NC(C(=O)OC)=C(C(=O)OC)[C@H]13	Tau fibril ThT inconclusive (no result: NPSR antag)
CCCc1sc(N/N=C/c2ccccn2)nc1-c1ccc(F)cc1	Tau fibril ThT inconclusive, NPSR antag 10µM, Tau fluor cs inconclusive
C#C[C@]1(O)CCC2C3CCC4=C(CCC(=O)C4)C3CC[C@@]21C (stereo partly specified)	Tau fibril ThT inconclusive (no result: NPSR antag)
CC1CCCCN1C(=O)Cn1cc(/C=C2/C(=O)Nc3ccccc32)c2ccccc21 (stereo unspecified)	Tau fibril ThT 10µM, NPSR antag inconclusive, Tau fluor cs inconclusive
Cc1nc(SCC(=O)c2cccc([N+](=O)[O-])c2)n[nH]1	Tau fibril FP inconclusive, Tau fibril ThT 39.8µM
COc1cc2ccccc2nn1	none (no result: Luc counter)
CCOC(=O)c1ccccc1NC(=O)NC(C)c1c(-n2cccc2)sc(C)c1C (stereo unspecified)	none (no result: Luc counter, NPSR antag)
CN(C)/N=C/c1c(O)ccc2ccccc12	Tau fibril ThT inconclusive, Tau fluor cs inconclusive
O=[N+]([O-])c1cc(/C=N\Nc2nccs2)ccc1O	Tau fibril FP inconclusive, Tau fibril ThT 12.6µM, NPSR antag 2.51µM, Tau fluor cs 14.1µM[quencher]
O=C(N/N=C/c1cc([N+](=O)[O-])cc([N+](=O)[O-])c1O)/C(=C\c1cccs1)NC(=O)c1ccccc1	Tau fibril ThT 13µM
O=C(N/N=C/C(Cl)=C/c1ccc([N+](=O)[O-])cc1)C(=O)Nc1cccc(C(=O)O)c1	Tau fibril ThT 3.5µM, Tau fluor cs inconclusive (no result: Luc counter)
Cc1ccsc1/C=C\C1=NCCCN1C	none (no result: Tau fibril FP, Tau fibril ThT, NPSR antag, Tau fluor cs)
NC(=O)c1csc(-c2ccncc2)n1	none
CCN1CCN(c2ccc(NC(=O)c3ccc([N+](=O)[O-])o3)cc2Cl)CC1	Tau fibril ThT inconclusive
N/C(=N\OC(=O)c1ccc2c(c1)OCO2)c1cccc(Br)c1	Luc counter 12.6µM, Tau fibril ThT inconclusive
O=C(Cn1cc(/C=N/NC(=O)c2ccccc2Br)c2ccccc21)Nc1ccc(F)cc1	Tau fluor cs 16µM[quencher]
CCOc1cccc2sc(Cl)nc12	none
CCOc1cccc2sc(NN)nc12	Tau fibril FP inconclusive, Tau fibril ThT 20µM, Tau fluor cs 14µM[quencher]
CC(=O)NN1C(=O)/C(=C\c2ccccc2)SC1=S	none
Cc1ccc(N2C(N)=C(C#N)C(c3cccs3)C3=C2CC(C)(C)CC3=O)cc1 (stereo unspecified)	Tau fibril ThT 25.1µM
CC1CCC(NC(=O)c2ccc3c(c2)N(Cc2ccccc2F)C(=O)c2ccccc2S3(=O)=O)CC1 (stereo unspecified)	Tau fibril FP inconclusive (no result: Luc counter, NPSR antag)
COc1cccc(CNC(=O)c2c(C)oc3ncnc(N4CCOCC4)c23)c1	none (no result: Luc counter, NPSR antag)
CCOC(=O)c1ccc(-c2ccc(/C=C(\C#N)c3nc4ccc(C)cc4[nH]3)o2)cc1	none (no result: Luc counter, NPSR antag)
Cc1cccc(C)c1NC(=O)CSCc1cnn(-c2ccccc2)c1-n1cccc1	none (no result: Luc counter, NPSR antag)
CC1=NN(c2ccc(C)c(C)c2)C(=O)/C1=C\C=C\c1ccc([N+](=O)[O-])o1	Tau fibril FP inconclusive, Tau fibril ThT 25.1µM, NPSR antag inconclusive, Tau fluor cs inconclusive
Oc1ccc2ccccc2c1C=NC12CN3CCN(CN(C3)C1)C2	Tau fibril FP inconclusive, Tau fibril ThT 20µM, Tau fluor cs inconclusive
CCSc1nnc(NC(=O)c2ccc3ccccc3n2)s1	Tau fibril ThT inconclusive, NPSR antag 7.9µM
